This is one part of a sample in which hits are shown more often than they occur.
GIRK2 act: Activates human GIRK2-containing potassium channels. P48051. HEK293 GIRK2/NPY4 cells, thallium flux fluorescence. activation (% efficacy), % for hits at 37.5 µM. 34,000 tested, under 10 active. AID 1259324;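 active means primary screen hit, no activity in plain HEK293 cells, and in GIRK2-only cells above 5% efficacy rising with concentration; inactive means the rest, including fluorescent compounds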;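 further: efficacy is normalized control-subtracted fluorescence 15 s after thallium addition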
Target sequence (P48051 whole entry, looked up): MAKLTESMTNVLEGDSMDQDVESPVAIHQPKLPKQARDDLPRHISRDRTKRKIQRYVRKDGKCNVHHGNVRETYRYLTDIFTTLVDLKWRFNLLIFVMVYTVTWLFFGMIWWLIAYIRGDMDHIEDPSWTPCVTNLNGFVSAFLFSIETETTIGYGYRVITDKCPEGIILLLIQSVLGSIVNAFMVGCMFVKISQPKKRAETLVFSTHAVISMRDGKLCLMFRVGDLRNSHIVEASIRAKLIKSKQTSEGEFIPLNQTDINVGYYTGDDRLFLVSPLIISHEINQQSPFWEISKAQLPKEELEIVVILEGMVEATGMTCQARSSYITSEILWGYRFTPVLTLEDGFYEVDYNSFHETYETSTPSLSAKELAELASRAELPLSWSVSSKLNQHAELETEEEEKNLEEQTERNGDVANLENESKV
AMPAR-TARP mod: modulates AMPAR-stargazin complexes; AID 1259245; HEK293 GluA2+stargazin, membrane potential dye (FDSS), glutamate EC50; hits were called plate by plate, in both directions; 40,000 tested, 3.5% active; O88602+P19491; calls only at 30 µM;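 active means any of four per-well response measures lying three or more SD from its plate-wide compound average, in either direction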
The depositor's hits bear a star; i = inactive; nt = no result given; + = active, no number; ! = not active in a repeat.

SMILES	GIRK2 act	AMPAR-TARP mod
Cc1ccc(OCCCCn2c(CNC(=O)c3ccco3)nc3ccccc32)cc1	i	nt
Cc1cc(NC(=O)/C=C/c2ccccc2)on1	i	nt
Cc1nnsc1C(=O)N1CCC(CNC(=O)c2cccc(Cl)c2)CC1	i	i
O=C(CC1CCCCN1S(=O)(=O)c1ccccc1)NCc1cccs1 (stereo unspecified)	nt	i
COc1cccc(CN2CCN(CC(=O)Nc3ccccc3F)CC2)c1	nt	i
N#Cc1ccccc1NC(=O)CCCS(=O)(=O)c1ccccc1	i	i
Cc1cccc(NC(=O)CC2CSc3nc4c(c(=O)n32)CCC4)n1 (stereo unspecified)	i	i
Cc1ccc2nc3c(cc(C(=O)N(C)C)n3C)c(=O)n2c1	i	i
COc1ccc(CCC(=O)N2CCC(c3ccsc3)CC2)cc1	i	+
O=C(NCc1ccc(F)cc1)NCC(O)(c1ccco1)C1CC1 (stereo unspecified)	i	i
CC(=O)c1ccc(NS(=O)(=O)c2ccc(Oc3ccccc3C)cc2)cc1	i	i
O=C(Cc1cc(-c2ccc(F)cc2F)on1)Nc1ccon1	i	i
CC1CC(C)CN(S(=O)(=O)c2ccc(C(=O)Nc3ccc4ncsc4c3)cc2)C1 (stereo unspecified)	i	+
Cc1ccc(C)c(N2CCN(C(=O)c3ccc(Cn4c(=O)[nH]c5ccccc5c4=O)cc3)CC2)c1	i	+
CC(=O)NCCc1nc2ccccc2n1Cc1c(C)cc(C)cc1C	i	i
O=C(NCc1ccsc1)c1cccc(C(F)(F)F)c1	i	+
COc1ccc(N2CCN(C(c3cccs3)C(C)NS(=O)(=O)c3ccc(F)cc3)CC2)cc1 (stereo unspecified)	nt	i
CC(=O)NCCc1nc2ccccc2n1Cc1c(C)c(C)cc(C)c1C	i	+
N#Cc1cccc(NC(=O)CSc2ncc(S(=O)(=O)c3cccs3)c(N)n2)c1	i	i
O=C1c2ccccc2C(O)(Cc2ccccc2)N1CCCN1CCOCC1 (stereo unspecified)	nt	i
Cc1cc(NC(=O)C(=O)NCC(c2cccs2)N2CCOCC2)c2ccccc2n1 (stereo unspecified)	nt	+
CCOC(=O)N(C)Cc1nc2ccccc2n1Cc1c(F)cccc1Cl	nt	+
Cn1ccnc1N1CCN(C(=O)Cn2cccn2)CC1	i	i
COc1ccc(S(=O)(=O)N2CCCc3cc(NC(=O)C(C)(C)C)ccc32)cc1	nt	+
Cc1c(Cl)cccc1S(=O)(=O)NCC(O)c1ccc(C(F)(F)F)cc1 (stereo unspecified)	i	+
SMILES	GIRK2 act	AMPAR-TARP mod
COc1ccc(N(Cc2cccc(C)c2)S(=O)(=O)c2ccc3nncn3c2)cc1	i	+
CC(C)(C)NC(=O)N1CCC(CNS(C)(=O)=O)CC1	i	i
O=S(=O)(NCC1CCN(Cc2ccccc2)CC1)c1cc(F)ccc1F	i	i
Cn1ccnc1N1CCN(C(=O)c2ccc3c(c2)OCO3)CC1	i	i
COc1ccc(NC(=O)CSc2nnc(C)c3ccccc23)c(OC)c1	i	i
CCCCOc1ccc(C(=O)Oc2c(Sc3ccccc3)c(C)nn2C(C)(C)C)cc1	nt	i
O=C(c1ccccc1F)N1CCCN(CCn2cccn2)CC1	i	i
COc1ccc2nc(N(CCN3CCOCC3)C(=O)c3ccc(Br)s3)sc2c1	nt	+
C[N+]1(CC(O)COc2ccc(C34CC5CC(CC(C5)C3)C4)cc2)CCCCCC1 (stereo unspecified)	nt	i
CCn1nc(C)cc1C(=O)N(CCCN(C)C)c1nc2c(OC)ccc(Cl)c2s1	i	i
CS(=O)(=O)c1ccc2nc(NC(=O)c3ccc(=O)n(Cc4ccc(Cl)cc4)c3)sc2c1	i	+
CC(C)C(=O)Nc1ccc(SCC(=O)Nc2nc3ccccc3s2)nn1	i	i
O=S(=O)(NCC1(O)CCOc2ccccc21)c1ccccc1Br (stereo unspecified)	i	nt
O=S(=O)(Nc1ccc2c(c1)N(S(=O)(=O)c1ccccc1)CCC2)c1ccc(F)cc1	nt	i
COC(=O)c1sccc1NC(=O)CN1CCCN(Cc2ccccc2Cl)S1(=O)=O	nt	i
COc1ccc(OCC(=O)Nc2ccc3c(c2)N(CCC(C)C)C(=O)C(C)(C)CO3)cc1	nt	i
CSc1ccccc1NC(=O)C(=O)N1CCN(c2cccc(Cl)c2)CC1	i	i
N#CC1(C(=O)NCCC2=CCCCC2)CC1	i	nt
O=C(NCC1CCN(c2ccccn2)CC1)Nc1cccc(C(F)(F)F)c1	nt	i
O=C(C1=COCCO1)N(CCN1CCOCC1)c1nc2c(F)cccc2s1	i	+
O=C(NCc1cccc2ccccc12)Nc1ccc(Cl)c(N2CCCS2(=O)=O)c1	i	+
COc1ccc(S(=O)(=O)CC(=O)Nc2nc(-c3cc(Cl)sc3Cl)cs2)cc1	i	+
NC(=O)c1ccc(NC(=O)Cc2csc(NC(=O)C3CCC(=O)N3)n2)cc1 (stereo unspecified)	i	i
Cn1nc(C2CCN(C(=O)Nc3cccs3)CC2)n(-c2ccccc2)c1=O	i	i
CS(=O)(=O)c1ccc(CC(=O)N(Cc2ccccn2)c2nc3ccc([N+](=O)[O-])cc3s2)cc1	nt	i
SMILES	GIRK2 act	AMPAR-TARP mod
CN1CCN(c2nnnc3c2cnn3-c2ccccc2)CC1	i	i
COc1ccccc1CNc1nc2ccccc2nc1NS(=O)(=O)c1ccccc1	nt	+
CSc1cccc2sc(NC(=O)C3CCCCC3)nc12	i	i
Cc1ccc(S(=O)(=O)/C(C#N)=C/N2CCN(Cc3ccccc3)CC2)cc1C	i	+
COc1cc(/C=C2\Oc3cc(OC(C)=O)ccc3C2=O)cc(OC)c1OC	nt	i
COc1cc(C(=O)Nc2ccc3c(c2)CCC(=O)N3CCC(C)C)cc(OC)c1OC	nt	i
CC(C)CSc1ncnc2c1nnn2C	i	i
COc1ccc(C(=O)Nc2cccc(N3CCCCC3=O)c2)cc1OC	i	i
CN(c1ccsc1C(=O)Nc1ccc2c(c1)OCCO2)S(=O)(=O)c1ccccc1	i	+!
O=C(CC(Sc1n[nH]c(-c2ccccc2)n1)c1ccccc1)NCCc1ccccc1 (stereo unspecified)	nt	i
COc1cccc2cc(C(=O)Nc3nnc(-c4cc(C)n(C)n4)o3)oc12	i	+
NS(=O)(=O)c1ccc(NC(=O)c2ccc(=O)n(Cc3ccccc3F)c2)cc1	i	i
CC(C)c1ccc(NC(=O)c2sccc2N(C)S(=O)(=O)c2ccccc2)cc1	i	+!
COc1ccc(NC(=O)CC2SC(=O)N(CC(=O)c3ccccc3)C2=O)cc1 (stereo unspecified)	i	i
CCOCCn1c(=O)c2c(nc(-n3nc(C)cc3C)n2Cc2ccc(C)cc2)n(C)c1=O	i	i
O=C(C1CCCCC1)N1CCN(c2ccc(-c3ccncc3)nn2)CC1	i	i
COc1cc(OC)cc(C(=O)NCCN2CCN(S(=O)(=O)c3ccc(C)cc3)CC2)c1	nt	i
O=S(=O)(NCC(O)(c1ccco1)C1CC1)c1cccc(C(F)(F)F)c1 (stereo unspecified)	i	+
COc1cn(CC(=O)Nc2ccc(C)cc2C)c(CSc2ccc(Cl)cc2)cc1=O	i	i
O=S(=O)(Cc1ccccc1)N1CCN(c2ccc(N3CCCC3)nn2)CC1	i	i
CN(C1CCCC1)S(=O)(=O)c1ccc(C(=O)Nc2ncnc3sccc23)cc1	nt	i
COc1ccc(OC)c(-c2csc(NC(=O)c3cccc(S(=O)(=O)C(C)C)c3)n2)c1	i	i
CC(O)CNC(=O)C(=O)Nc1ccc([N+](=O)[O-])cc1 (stereo unspecified)	nt	+
